The text below walks through data of PubChem BioAssay (NCI).

Where “and” joins values, the source holds several entries; their conditions need not be identical. Equal entries are not always repeated. Compounds without any hit were thinned out: in the full panel of roughly 83,000, 20% have a hit.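 Single-concentration screen, 48 h exposure, 96-well plates. Endpoint: percent growth. Below 10 = active.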 A number with no mark means an inactive call. Calls of active or inactive are those of the source.

The subject of this assay is OVCAR-8 ovarian. Put plainly: NCI-60 one-dose screen, 48 h (100 = growth as untreated, 0 = no growth, -100 = all killed). The following applies: 10 µM unless noted.
As to `Cc1ccc(S(=O)(=O)NCCCNc2nccc(-c3[nH]c(-c4ccccc4)nc3-c3ccc(F)c(O)c3)n2)cc1`, the growth is 86.7%.

Consider `COc1cc(-c2nc(-c3ccccc3)[nH]c2-c2ccnc(NCCCNS(=O)(=O)c3ccc(C(F)(F)F)cc3)n2)ccc1Cl`, for which the growth is 53.2% and 40.2%.

For the compound `C#C[C@]1(O)CC[C@H]2[C@@H]3CC=C4c5sc(Nc6ncccc6C)nc5CC[C@]4(C)[C@H]3CC[C@@]21C`, the growth was 31.1%.

As to `CCOC(=O)c1c(NC(=O)c2cccc(C(F)(F)F)c2)sc2c3c(ccc12)OCN(C)C3`, the growth is -41.6% (active).

With `COc1ccc(/C=N/NC(=O)CSc2nc(-c3cnccn3)cc(-c3cccs3)c2C#N)cc1`, the growth was 61.4%.

In the case of `CCCCCCN1C=C/C(=C\C(=O)n2ccc3ccccc32)c2ccccc21`, the growth was 73.8%.

On to `Cc1ccc(C(=O)CSc2nc3ccccc3c(=O)n2C)cc1`, for which the growth is 94.4%.

On to `O=C(CCCCCCNC(=O)C(O)(O)C(F)(F)F)Nc1ccc(-c2ccccc2)cc1`, for which the growth was 6.81% (active).

On to `COc1ccc(C2CC(c3cccc(OCCCCOc4cccc(C5=NN(C(C)=O)C(c6ccc(OC)cc6)C5)c4)c3)=NN2C(C)=O)cc1` (stereo unspecified), for which the growth was 68.2%.

As to `Cn1cc(-c2nc(N)nnc2-c2c[nH]c3ccc(Br)cc23)c2cc(F)ccc21`, the growth was 96.8%.

For the compound `Oc1[nH]c2ccc(Cl)cc2c1N=Nc1nc(N=Nc2c(O)[nH]c3ccc(Cl)cc23)nc(N2CCCCC2)n1`, the growth is 25.9%.

With `CC(=O)Nc1cc(N2CCOCC2)c2nc(NC(=O)c3[nH]c(C)c(Cl)c3Cl)sc2c1`, the growth was 67.1%.

In the case of `C#CCN(C)CCCOc1ccc(NCc2ccc(/C=C/C(=O)NO)cc2)cc1Cl`, the growth was 11.9%.

With `COC(=O)c1ccc(NC2=C(Cl)C(=O)c3nc(C)ccc3C2=O)cc1`, the growth is 70.1%.

Consider `Cc1ccc2c(n1)C(=O)C(Cl)=C(Nc1cc(C(F)(F)F)cc(C(F)(F)F)c1)C2=O`, for which the growth was 87.8%.

Regarding `COC(=O)c1cccc(NC2=C(Cl)C(=O)c3nc(C)ccc3C2=O)c1`, the growth is 77.4%.

For `COc1cc(C(C)=C(c2ccc(OCCN(C)C)cc2)c2ccc(OCCN(C)C)cc2)ccc1F`, the growth is 104%.

As to `N#Cc1c(-c2cccs2)cc(-c2cnccn2)nc1SCC(=O)N/N=C/c1ccncc1`, the growth is 103%.

For the compound `C#Cc1cc(OC)c(C(=O)Nc2ccc(F)cc2C(=O)Nc2cccc(S(=O)(=O)C(F)(F)F)c2)cn1`, the growth is 5.67% (active).

On to `NC1=NC2(CCCC2)N(c2ccc(S(=O)(=O)Nc3nccs3)cc2)C(N)=N1`, for which the growth was 105%.

`Cn1cc(-c2nnc(N)nc2-c2c[nH]c3ccc(F)cc23)c2cc(Br)ccc21`: the growth was 34.4%.

Regarding `CCCN1C=C/C(=C\C(=O)n2ccc3ccccc32)c2ccccc21`, the growth was 95.6%.

`Cc1ccc2c(n1)C(=O)C(Cl)=C(Nc1ccc(C(C)C)cc1)C2=O`: the growth was 8.76% (active).

As to `COc1ccc2c(c1)C=CC1(O2)Oc2ccc(OC)cc2C=C1C` (stereo unspecified), the growth is 17.5%.

With `NCCNC(=O)c1cccc(COc2ccccc2NC(=O)c2cc(Cl)c(Cl)[nH]2)c1`, the growth is 92.1%.

Regarding `Cc1cc(C)cc(NC2=C(Cl)C(=O)c3nc(C)ccc3C2=O)c1`, the growth was 73.1%.

Turning to `Cc1nc(/N=C(N)/N=C(\N)c2cccc(Br)c2)sc1C`, the growth is 58.2%.

Take `Fc1ccc2nc(-c3cnn4cccnc34)sc2c1`: the growth is 83.5%.

On to `COc1ccc(C(=O)c2c(N)c(C#N)cn2-c2ccc(Cl)cc2Cl)cc1`, for which the growth was 94.6%.

On to `COc1ccc(C2CC(c3cccc(OCCCCOc4cccc(C5=NOC(c6ccc(OC)cc6)C5)c4)c3)=NO2)cc1` (stereo unspecified), for which the growth is 93.5%.

On to `CCN(CC)CCOc1ccc(C(=C(C)c2ccc(OC)cc2)c2ccc(OCCN(CC)CC)cc2)cc1`, for which the growth was 10% (active).

Regarding `CN1CCN(c2ccc(Nc3nc(NCCCNS(=O)(=O)c4ccccc4)c4sccc4n3)cc2)CC1`, the growth was 65.8%.

As for `CC1=C(C)C(=O)C(Nc2cccc(C(=O)OC(C)(C)C)c2)=C(Cl)C1=O`, the growth was 92.9%.

In the case of `O=C(/C=C/c1cccc(F)c1)c1cccc(OCCCOc2cccc(C(=O)/C=C/c3cccc(F)c3)c2)c1`, the growth was 67.6%.

`CC(Nc1ncnc2ccc(-c3cnc4cnccn34)cc12)c1ccccc1` (stereo unspecified): the growth is 59.7%.

Turning to `CC1CC(=O)C2=C(C1)Nc1ccc(Br)cc1CC2c1c[nH]c2ccc(Br)cc12` (stereo unspecified), the growth is 66.2%.
